About 83,000 compounds went through this panel and 20% of them were active in at least one assay; those are over-represented in the sample as a whole.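 Interpretation: 100, growth as untreated; towards 0, rising growth inhibition; 0, no net growth; 0 to -100, cell death. Compounds scoring below 10 were considered active.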 A number with no mark means an inactive call. Activity calls are given as the source filed them.
How the values were obtained:
Test in all cases: NCI-60 one-dose screen, 48 h (100 = growth as untreated, 0 = no growth, -100 = all killed)
Settings in all cases: 10 µM unless noted
NCI-H23 lung = test system: NCI-H23 lung
NCI-H226 lung = test system: NCI-H226 lung
NCI-H322M lung = test system: NCI-H322M lung
HOP-62 NSCLC = test system: HOP-62 NSCLC
NCI-H460 lung = test system: NCI-H460 lung
HOP-92 NSCLC = test system: HOP-92 NSCLC
NCI-H522 lung = test system: NCI-H522 lung
A549/ATCC NSCLC = test system: A549/ATCC NSCLC
786-0 renal = test system: 786-0 renal
COLO 205 colon = test system: COLO 205 colon

Compound	growth (NCI-H23 lung)	growth (NCI-H226 lung)	growth (NCI-H322M lung)	growth (HOP-62 NSCLC)	growth (NCI-H460 lung)	growth (HOP-92 NSCLC)	growth (NCI-H522 lung)	growth (A549/ATCC NSCLC)	growth (786-0 renal)	growth (COLO 205 colon)
CS(=O)(=O)c1nccc(-c2c(-c3ccc(F)c(OCCc4ccc(F)cc4)c3)nc3sccn23)n1	10.7%	78.1%	-89.1% (active)	15.1%	-56% (active)	-26.3% (active)	-74.5% (active)	83.5%	87.3%	86.9%
Cn1c2ccc(Br)cc2c2c3c(c4c5cc(F)ccc5oc4c21)C(=O)N(O)C3=O	77.2%	90.8%	103%	47.1%	45.9%	82.5%	72.1%	98.4%	97.6%	93.7%
COc1cc(O)c2c(c1)/C=C/C[C@H](O)[C@H](O)C(=O)/C=C\C[C@H](C)OC2=O	-1.38% (active)	40.6%	64%	51.1%	23.2%	-15.4% (active)	-61.3% (active)	58.6%	24.7%	-5.15% (active)
CCC(=O)Nc1cc(Nc2cc(NC3CC3)n3ncc(C#N)c3n2)ccc1C	15.3%	26.4%	19.4%	24.8%	16.1%	6.91% (active)	27%	26.9%	42%	30.4%
O=C(CCCCCCN1CC(=O)N2[C@@H](c3ccccc3)c3[nH]c4ccccc4c3C[C@H]2C1=O)NO	70.9%	105%	72.4%	58.5%	54.2%	57.9%	35%	95.9%	93.3%	58.8%
Cc1cccc(NC(c2cc3cccc4ccc5cccc2c5c43)c2nnnn2C(C)(C)C)c1C (stereo not given)	82.2%	31.9%	86.4%	86.5%	93.4%	90.2%	77.3%	92.7%	97.6%	102%
O=C(Nc1cc(F)cc2cccnc12)c1cnc(N2CCOCC2)cn1	59.2%	80.7%	92%	87.3%	98.9%	83.7%	15.2%	95.3%	65.7%	18.1%
CC1COc2c(N3CCN(C)CC3)c(F)cc3c(=O)c(C(=O)N/N=C/c4cc[nH]c4)cn1c23 (stereo not given)	41.1%	50%	65.7%	38%	0.46% (active)	28%	13.8%	-5.87% (active)	1.52% (active)	54.4%
C=CCn1c(SCC(=O)Nc2cccc(C(=O)/C=C/c3cc(OC)c(OC)c(OC)c3)c2)nc2ccccc2c1=O	24.4%	75.8%	67.1%	45.8%	16.8%	48.4%	39.2%	80.2%	43.7%	108%
COc1ccc(/C=N/Nc2nc(N/N=C/c3ccc(OC)cc3O)nc(N3CCOCC3)n2)c(O)c1	86.3%	69.4%	59.7%	64.8%	23.5%	88.6%	80.9%	53%	14.7%	63.5%
CC(=O)NC(C)(C)C(=O)N1CCC[C@H]1C(=O)NC(C)(C)C(=O)N[C@@H](C)C(=O)NC(C)(C)C(=O)N[C@@H](C)C(=O)N[C@@H](CCC(N)=O)C(=O)NC(C)(C)C(=O)N[C@H](C(=O)NC(C)(C)C(=O)NCC(=O)N[C@@H](CC(C)C)C(=O)NC(C)(C)C(=O)N1CCC[C@H]1C(=O)N[C@H](C(=O)NC(C)(C)C(=O)NC(C)(C)C(=O)N[C@@H](CCC(N)=O)C(=O)N[C@@H](CCC(N)=O)C(=O)N[C@H](CO)Cc1ccccc1)C(C)C)C(C)C	41% [4.25 µM]	57.2% [4.25 µM]	97.3% [4.25 µM]	60.6% [4.25 µM]	74.1% [4.25 µM]	60% [4.25 µM]	48% [4.25 µM]	49.4% [4.25 µM]	97.4% [4.25 µM]	46.7% [4.25 µM]
CCNC(=O)Oc1ccc(/C(=C(/C)c2ccc(Cl)cc2)c2ccc(OCCN(C)C)cc2)cc1	87%	94.4%	90.5%	80.2%	66.6%	45.1%	88.7%	71.6%	64.3%	82.8%
COc1cc2c3c(n(CCCNC4CCC4)c(=O)c2cc1OC)-c1cc2c(cc1C3=O)OCO2	-68% (active)	70.6%	-37.7% (active)	-72.2% (active)	-50.4% (active)	87.9%	-44.9% (active)	-50.6% (active)	-85.2% (active)	-79.9% (active)
COc1cc2c3c(n(CCCN4CCCCC4)c(=O)c2cc1OC)-c1cc2c(cc1C3=O)OCO2	-91.9% (active)	-61.6% (active)	-96.4% (active)	-71.4% (active)	-84.7% (active)	-77.4% (active)	-80.2% (active)	-58.4% (active)	-55.9% (active)	-88.8% (active)
COc1cc(C2CC(c3ccc(Nc4nc(NCCO)nc(Nc5ccc(Cl)cc5)n4)cc3)=Nc3c(N)nc(N)nc3N2)cc(OC)c1OC (stereo not given)	74%	81.7%	82.2%	43.3%	56.3%	43.5%	60.7%	103%	46.9%	90.4%
Cc1ccc(/C=C/c2nn3c(-c4ccco4)nnc3s2)cc1	104%	100%	94%	114%	99.9%	107%	94.4%	97.8%	88.4%	102%
CCn1c2ccc(/C=N/NS(=O)(=O)CCN(C)C)cc2c2cc(/C=N/NS(=O)(=O)CCN(C)C)ccc21	97.4%	96.5%	85.7%	82.7%	101%	92.2%	86.6%	101%	92%	115%
C/C=C/C=C1\C[C@H]2CO[C@H](O2)C1=O	93.9%	94.9%	93.7%	96.9%	104%	96.4%	95.6%	98.2%	102%	117%
COc1cc(/C=N/n2cnc3oc(-c4ccccc4)cc3c2=N)cc(CN2CCN(C)CC2)c1O	104%	87.3%	108%	88.1%	108%	74.9%	96.9%	94.3%	62.5%	80.9%
Brc1cccc(/C=N/Nc2nc(N/N=C/c3cccc(Br)c3)nc(N3CCOCC3)n2)c1	43.1%	43.3%	52.8%	52.3%	41.2%	63.8%	33.6%	42.6%	24.5%	23.8%
COc1ccc([C@H]2c3[nH]c4ccccc4c3C[C@@H]3C(=O)N(C4CCN(Cc5ccccc5)CC4)CC(=O)N23)c(OC)c1	93.7%	82.3%	90.1%	80.8%	54.4%	68%	87%	69.8%	74.3%	67.1%
CS(=O)c1nccc(-c2c(-c3ccc(F)c(OCc4ccc(F)cc4)c3)nc3sccn23)n1 (stereo not given)	61.6%	95.3%	62.7%	100%	35.6%	16.9%	-51.8% (active)	102%	100%	100%
CCN1C(=O)N(CC)C2SC(N/N=C/C=C/c3ccccc3OC)=NC21 (stereo not given)	30.4%	54.9%	44.8%	47.3%	2.9% (active)	39.1%	1.31% (active)	27.1%	23.8%	7.22% (active)
Oc1ccccc1-c1nnc(SCc2ccc(O)c3ncccc23)o1	23.5%	67.5%	64.2%	31.1%	5.53% (active)	-8.17% (active)	20.7%	27.5%	32.2%	113%
CCOC(=O)Nc1ccc(-c2nc(-c3cccc(O)c3)c(-c3ccnc(Br)c3)[nH]2)cc1	31%	40.6%	54.7%	25.2%	37.6%	38.3%	25.1%	16%	20.5%	43.6%
COc1ccc(NC(=O)Cn2cc(CN3C(=O)c4ccc([N+](=O)[O-])cc4C3=O)nn2)cc1	99.7%	96.4%	106%	107%	106%	85.6%	99.9%	102%	107%	122%

Reference: PubChem BioAssay (NCI)
